“And” between values parts separate entries of the source, which are not always exact repeats. Equal values may be shown once. Among all 5,500 compounds or so, about 2,000 (36%) were called active. Another 18% or so got no clear call; they are omitted. The list shows a part of the results. A number with no mark means an inactive call. Rule as the data show it: active = normalized growth mostly below about 0.91 (no sharp cut-off); inconclusive = no clear call, values can overlap the other calls; inactive = mostly above about 0.92.
Experiment: chemical genetic growth profiling, strain panel (AID 1159580);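 also: tested at 20 µM; growth read once vehicle control cultures reached saturation at 30 °C; 1 = growth at the plate median or of vehicle wells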
Details: growth OD

CNCCC=C1c2ccccc2CCc2ccccc21
normalized growth (S. cerevisiae deletion strains, locus YJR075W, strain HOC1, stronger effect = lower value): 1.02 and 0.976 | normalized growth (S. cerevisiae deletion strains, locus YKL009W, strain mrt4, stronger effect = lower value): 1.01 | normalized growth (S. cerevisiae deletion strains, locus YKL068W, stronger effect = lower value): 1 | normalized growth (S. cerevisiae deletion strains, locus YKL085W, strain MDH1 (second series), stronger effect = lower value): 1 | normalized growth (S. cerevisiae deletion strains, locus YKL085W, strain MDH1, stronger effect = lower value): 1 | normalized growth (S. cerevisiae deletion strains, locus YKL160W, strain elf1, stronger effect = lower value): 0.943 | normalized growth (S. cerevisiae deletion strains, locus YKL190W, strain CNB1, stronger effect = lower value): 1.01 | normalized growth (S. cerevisiae deletion strains, locus YKR001C, strain vps1, stronger effect = lower value): 1.06 | normalized growth (S. cerevisiae deletion strains, locus YKR026C, strain gcn3, stronger effect = lower value): 0.975 | normalized growth (S. cerevisiae deletion strains, locus YKR091W, strain srl3, stronger effect = lower value): 0.973 | normalized growth (S. cerevisiae deletion strains, locus YLL001W, strain dnm1, stronger effect = lower value): 0.988 | normalized growth (S. cerevisiae deletion strains, locus YLL026W, stronger effect = lower value): 0.978 | normalized growth (S. cerevisiae deletion strains, locus YLL041C, strain sdh2, stronger effect = lower value): 0.985 | normalized growth (S. cerevisiae deletion strains, locus YLR027C, strain aat2, stronger effect = lower value): 0.967 | normalized growth (S. cerevisiae deletion strains, locus YLR039C, strain RIC1, stronger effect = lower value): 1.1 | normalized growth (S. cerevisiae deletion strains, locus YLR058C, strain SHM2, stronger effect = lower value): 1.02 | normalized growth (S. cerevisiae deletion strains, locus YLR102C, strain apc9, stronger effect = lower value): 1.01 | normalized growth (S. cerevisiae deletion strains, locus YLR113W, strain HOG1, stronger effect = lower value): 1 | normalized growth (S. cerevisiae deletion strains, locus YLR221C, strain rsa3, stronger effect = lower value): 0.991 | normalized growth (S. cerevisiae deletion strains, locus YLR258W, strain gsy2, stronger effect = lower value): 0.957 | normalized growth (S. cerevisiae deletion strains, locus YLR262C, strain YPT6 (second series), stronger effect = lower value): 1.01 | normalized growth (S. cerevisiae deletion strains, locus YLR262C, strain YPT6, stronger effect = lower value): 1.13 | normalized growth (S. cerevisiae deletion strains, locus YLR268W, strain sec22, stronger effect = lower value): 1.08 | normalized growth (S. cerevisiae deletion strains, locus YLR320W, strain mms22, stronger effect = lower value): 0.967 | normalized growth (S. cerevisiae deletion strains, locus YLR330W, strain CHS5, stronger effect = lower value): 1.01 | normalized growth (S. cerevisiae deletion strains, locus YLR342W, strain FKS1 (second series), stronger effect = lower value): 0.977 | normalized growth (S. cerevisiae deletion strains, locus YLR342W, strain FKS1, stronger effect = lower value): 0.91 | normalized growth (S. cerevisiae deletion strains, locus YLR357W, strain rsc2, stronger effect = lower value): 0.956 | normalized growth (S. cerevisiae deletion strains, locus YLR370C, strain arc18, stronger effect = lower value): 0.975 | normalized growth (S. cerevisiae deletion strains, locus YLR371W, strain rom2, stronger effect = lower value): 1.02 | normalized growth (S. cerevisiae deletion strains, locus YLR384C, strain iki3, stronger effect = lower value): 0.979 | normalized growth (S. cerevisiae deletion strains, locus YLR418C, strain cdc73, stronger effect = lower value): 1.01 | normalized growth (S. cerevisiae deletion strains, locus YML016C, strain PPZ1, stronger effect = lower value): 1.01 | normalized growth (S. cerevisiae deletion strains, locus YML032C, strain rad52, stronger effect = lower value): 1.06 | normalized growth (S. cerevisiae deletion strains, locus YML120C, strain ndi1, stronger effect = lower value): 0.986 | normalized growth (S. cerevisiae deletion strains, locus YML124C, strain tub3, stronger effect = lower value): 1.01 | normalized growth (S. cerevisiae deletion strains, locus YMR058W, strain fet3, stronger effect = lower value): 0.964 | normalized growth (S. cerevisiae deletion strains, locus YMR078C, strain ctf18, stronger effect = lower value): 1.02 | normalized growth (S. cerevisiae deletion strains, locus YMR125W, strain sto1, stronger effect = lower value): 0.933 | normalized growth (S. cerevisiae deletion strains, locus YMR129W, stronger effect = lower value): 0.976 | normalized growth (S. cerevisiae deletion strains, locus YMR205C, strain PFK2, stronger effect = lower value): 0.98 | normalized growth (S. cerevisiae deletion strains, locus YMR223W, strain ubp8, stronger effect = lower value): 0.989 | normalized growth (S. cerevisiae deletion strains, locus YMR231W, strain pep5, stronger effect = lower value): 0.974 | normalized growth (S. cerevisiae deletion strains, locus YMR263W, strain SAP30, stronger effect = lower value): 1.01 | normalized growth (S. cerevisiae deletion strains, locus YMR307W, strain GAS1, stronger effect = lower value): 1.02 | normalized growth (S. cerevisiae deletion strains, locus YNL067W, strain RPL9B, stronger effect = lower value): 1.02 | normalized growth (S. cerevisiae deletion strains, locus YNL071W, strain lat1, stronger effect = lower value): 0.987 | normalized growth (S. cerevisiae deletion strains, locus YNL128W, strain TEP1, stronger effect = lower value): 1.01 and 1.07 | normalized growth (S. cerevisiae deletion strains, locus YNL153C, strain GIM3, stronger effect = lower value): 1.02 and 0.984 | normalized growth (S. cerevisiae deletion strains, locus YNL175C, strain NOP13, stronger effect = lower value): 1 | normalized growth (S. cerevisiae deletion strains, locus YNL183C, strain NPR1, stronger effect = lower value): 0.938 | normalized growth (S. cerevisiae deletion strains, locus YNL197C, strain WHI3, stronger effect = lower value): 1.01 | normalized growth (S. cerevisiae deletion strains, locus YNL209W, strain ssb2, stronger effect = lower value): 0.984 | normalized growth (S. cerevisiae deletion strains, locus YNL224C, strain SQS1, stronger effect = lower value): 1.02 | normalized growth (S. cerevisiae deletion strains, locus YNL233W, strain BNI4, stronger effect = lower value): 1.01 | normalized growth (S. cerevisiae deletion strains, locus YNL248C, strain rpa49, stronger effect = lower value): 0.952 | normalized growth (S. cerevisiae deletion strains, locus YNL250W, strain rad50, stronger effect = lower value): 1.01 | normalized growth (S. cerevisiae deletion strains, locus YNL271C, strain bni1, stronger effect = lower value): 1.01 | normalized growth (S. cerevisiae deletion strains, locus YNL298W, strain CLA4, stronger effect = lower value): 1.02 | normalized growth (S. cerevisiae deletion strains, locus YNL307C, strain MCK1, stronger effect = lower value): 1.01 | normalized growth (S. cerevisiae deletion strains, locus YNL322C, strain KRE1 (second series), stronger effect = lower value): 0.98 | normalized growth (S. cerevisiae deletion strains, locus YNL322C, strain KRE1, stronger effect = lower value): 1.01 and 0.982 | normalized growth (S. cerevisiae deletion strains, locus YNR049C, strain mso1, stronger effect = lower value): 0.98 | normalized growth (S. cerevisiae deletion strains, locus YNR052C, strain pop2, stronger effect = lower value): 1.02 | normalized growth (S. cerevisiae deletion strains, locus YOL006C, strain TOP1, stronger effect = lower value): 0.969 | normalized growth (S. cerevisiae deletion strains, locus YOL012C, strain htz1): 0.912 | normalized growth (S. cerevisiae deletion strains, locus YOL147C, strain pex11, stronger effect = lower value): 1.02 | normalized growth (S. cerevisiae deletion strains, locus YOR001W, strain rrp6, stronger effect = lower value): 0.988 | normalized growth (S. cerevisiae deletion strains, locus YOR061W, strain CKA2, stronger effect = lower value): 1.01 | normalized growth (S. cerevisiae deletion strains, locus YOR069W, strain VPS5, stronger effect = lower value): 1.01 | normalized growth (S. cerevisiae deletion strains, locus YOR070C, strain gyp1, stronger effect = lower value): 0.978 | normalized growth (S. cerevisiae deletion strains, locus YOR080W, strain dia2, stronger effect = lower value): 0.967 | normalized growth (S. cerevisiae deletion strains, locus YOR083W, strain WHI5 (second series), stronger effect = lower value): 1.01 | normalized growth (S. cerevisiae deletion strains, locus YOR083W, strain WHI5, stronger effect = lower value): 0.898 | normalized growth (S. cerevisiae deletion strains, locus YOR106W, strain vam3, stronger effect = lower value): 0.949 | normalized growth (S. cerevisiae deletion strains, locus YOR136W, strain idh2, stronger effect = lower value): 1.01 | normalized growth (S. cerevisiae deletion strains, locus YOR144C, strain elg1, stronger effect = lower value): 1.03 | normalized growth (S. cerevisiae deletion strains, locus YOR184W, strain ser1, stronger effect = lower value): 1.04 | normalized growth (S. cerevisiae deletion strains, locus YOR231W, strain MKK1, stronger effect = lower value): 1.01 | normalized growth (S. cerevisiae deletion strains, locus YOR265W, strain rbl2, stronger effect = lower value): 0.989 | normalized growth (S. cerevisiae deletion strains, locus YOR270C, strain vph1, stronger effect = lower value): 0.731 (active) | normalized growth (S. cerevisiae deletion strains, locus YOR290C, strain snf2, stronger effect = lower value): 0.928 | normalized growth (S. cerevisiae deletion strains, locus YOR316C, strain cot1, stronger effect = lower value): 1.02 | normalized growth (S. cerevisiae deletion strains, locus YPL051W, strain arl3, stronger effect = lower value): 0.956 | normalized growth (S. cerevisiae deletion strains, locus YPL055C, strain LGE1, stronger effect = lower value): 1.05 and 0.967 | normalized growth (S. cerevisiae deletion strains, locus YPL078C, strain atp4, stronger effect = lower value): 0.959 | normalized growth (S. cerevisiae deletion strains, locus YPL106C, strain sse1, stronger effect = lower value): 0.983 | normalized growth (S. cerevisiae deletion strains, locus YPL240C, strain hsp82, stronger effect = lower value): 1 | normalized growth (S. cerevisiae deletion strains, locus YPL241C, strain CIN2, stronger effect = lower value): 1.01 | normalized growth (S. cerevisiae deletion strains, locus YPL256C, strain CLN2, stronger effect = lower value): 0.962 | normalized growth (S. cerevisiae deletion strains, locus YPR119W, strain clb2, stronger effect = lower value): 1.01 | normalized growth (S. cerevisiae deletion strains, locus YPR141C, strain kar3, stronger effect = lower value): 1.01 | normalized growth (S. cerevisiae deletion strains, locus YPR163C, strain tif3, stronger effect = lower value): 1.03 | normalized growth (S. cerevisiae deletion strains, locus YPR167C, strain met16, stronger effect = lower value): 1.02 | normalized growth (S. cerevisiae deletion strains, strain wtn01, stronger effect = lower value): 1.05 | normalized growth (S. cerevisiae strains, strain wild type, stronger effect = lower value): 1.01

Source: PubChem BioAssay AID1159580 (chemical genetic matrix, 2015)
